Values joined by “and” are separate entries in the source; they are usually repeats but may differ in a detail not shown here. Equal values may be shown once. In all, about 5,500 compounds went through this assay and about 2,000 (36%) were called active. About 18% were inconclusive and are not listed. This is one part of the list. Values without a mark were called inactive. No stated cut-off is given here; in the data, active means normalized growth mostly below about 0.91 (no sharp cut-off); inconclusive means no clear call, values can overlap the other calls; inactive means mostly above about 0.92.
Assay: chemical genetic growth profiling, strain panel (AID 1159580);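 further: tested at 20 µM; growth read once vehicle control cultures reached saturation at 30 °C; 1 = growth at the plate median or of vehicle wells; lower values mean less growth of the strain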
Settings: growth OD
[1] = S. cerevisiae deletion strains, locus YAL013W, strain DEP1, hits give low values
[2] = S. cerevisiae deletion strains, locus YBR229C, strain ROT2, hits give low values
[3] = S. cerevisiae deletion strains, locus YDL101C, strain DUN1, hits give low values
[4] = S. cerevisiae deletion strains, locus YDR150W, strain NUM1, hits give low values
[5] = S. cerevisiae deletion strains, locus YEL061C, strain CIN8, hits give low values
[6] = S. cerevisiae deletion strains, locus YGR052W, strain FMP48, hits give low values
[7] = S. cerevisiae deletion strains, locus YGR078C, strain PAC10, hits give low values
[8] = S. cerevisiae deletion strains, locus YHR030C, strain SLT2, hits give low values
[9] = S. cerevisiae deletion strains, locus YHR079C, strain IRE1, hits give low values
[10] = S. cerevisiae deletion strains, locus YHR082C, strain KSP1, hits give low values
[11] = S. cerevisiae deletion strains, locus YHR087W, strain rtc3, hits give low values
[12] = S. cerevisiae deletion strains, locus YJL095W, strain BCK1, hits give low values
[13] = S. cerevisiae deletion strains, locus YJL187C, strain SWE1, hits give low values
[14] = S. cerevisiae deletion strains, locus YJR043C, strain POL32, hits give low values
[15] = S. cerevisiae deletion strains, locus YJR066W, strain TOR1, hits give low values
[16] = S. cerevisiae deletion strains, locus YJR075W, strain HOC1, hits give low values
[17] = S. cerevisiae deletion strains, locus YKL203C, strain TOR2, hits give low values
[18] = S. cerevisiae deletion strains, locus YLR039C, strain RIC1, hits give low values
[19] = S. cerevisiae deletion strains, locus YLR058C, strain SHM2 (second series), hits give low values
[20] = S. cerevisiae deletion strains, locus YLR085C, strain ARP6, hits give low values
[21] = S. cerevisiae deletion strains, locus YLR113W, strain HOG1, hits give low values
[22] = S. cerevisiae deletion strains, locus YLR262C, strain YPT6, hits give low values
[23] = S. cerevisiae deletion strains, locus YML094W, strain GIM5, hits give low values
[24] = S. cerevisiae deletion strains, locus YMR219W, strain ESC1, hits give low values
[25] = S. cerevisiae deletion strains, locus YMR263W, strain SAP30, hits give low values
[26] = S. cerevisiae deletion strains, locus YNL153C, strain GIM3, hits give low values
[27] = S. cerevisiae deletion strains, locus YNL183C, strain NPR1, hits give low values
[28] = S. cerevisiae deletion strains, locus YNL207W, strain RIO2, hits give low values
[29] = S. cerevisiae deletion strains, locus YNL298W, strain CLA4 (second series), hits give low values
[30] = S. cerevisiae deletion strains, locus YNL322C, strain KRE1, hits give low values
[31] = S. cerevisiae deletion strains, locus YNR030W, strain Alg12, hits give low values
[32] = S. cerevisiae deletion strains, locus YOL006C, strain TOP1, hits give low values
[33] = S. cerevisiae deletion strains, locus YOR119C, strain RIO1, hits give low values
[34] = S. cerevisiae deletion strains, locus YOR231W, strain MKK1, hits give low values
[35] = S. cerevisiae deletion strains, locus YPL055C, strain LGE1, hits give low values
[36] = S. cerevisiae deletion strains, locus YPL241C, strain CIN2, hits give low values
[37] = S. cerevisiae deletion strains, locus YPL256C, strain CLN2, hits give low values
[38] = S. cerevisiae deletion strains, locus YPR135W, strain CTF4, hits give low values

CCOC(=O)c1ccc(Oc2sccc2[N+](=O)[O-])cc1
normalized growth [1]: 0.796 (active)
normalized growth [2]: 0.817 (active)
normalized growth [3]: 0.77 (active)
normalized growth [4]: 0.866
normalized growth [5]: 0.442 (active)
normalized growth [6]: 0.872
normalized growth [7]: 0.811 (active)
normalized growth [8]: 0.167 (active) and 0.769 (active)
normalized growth [9]: 0.852 (active)
normalized growth [10]: 0.878
normalized growth [11]: 0.848 (active)
normalized growth [12]: 0.772
normalized growth [13]: 1.02
normalized growth [14]: 0.81 (active)
normalized growth [15]: 0.876
normalized growth [16]: 0.719 (active)
normalized growth (S. cerevisiae deletion strains, locus YKL171W, strain NNK1, hits give low values): 0.854
normalized growth (S. cerevisiae deletion strains, locus YKL190W, strain CNB1, hits give low values): 0.0675 (active)
normalized growth [17]: 0.849 (active)
normalized growth [18]: 0.239 (active)
normalized growth [19]: 0.928 (active)
normalized growth [20]: 0.143 (active)
normalized growth [21]: 0.735
normalized growth [22]: 0.407 (active)
normalized growth [23]: 0.747 (active)
normalized growth [24]: 0.848 (active)
normalized growth [25]: 0.867 (active)
normalized growth [26]: 0.849 (active)
normalized growth [27]: 0.864
normalized growth [28]: 0.862
normalized growth [29]: 0.241 (active)
normalized growth [30]: 0.931 (active)
normalized growth [31]: 0.341 (active)
normalized growth [32]: 0.102 (active)
normalized growth [33]: 0.86
normalized growth [34]: 0.869
normalized growth [35]: 0.84
normalized growth [36]: 0.446 (active)
normalized growth [37]: 0.734 (active)
normalized growth [38]: 0.211 (active)
normalized growth (S. cerevisiae strains, strain wild type, hits give low values): 0.0898 (active)

CCOC(=O)c1ccc(Oc2ccc(Cl)cc2Cl)c([N+](=O)[O-])c1
normalized growth [1]: 1
normalized growth [2]: 0.993
normalized growth [3]: 0.992
normalized growth [4]: 1.01
normalized growth [5]: 0.959
normalized growth [7]: 1.01
normalized growth [8]: 0.883
normalized growth [11]: 0.998
normalized growth [13]: 0.99
normalized growth [14]: 0.996
normalized growth [16]: 0.968
normalized growth [18]: 1
normalized growth [19]: 0.99
normalized growth [20]: 0.92
normalized growth [22]: 1.01
normalized growth [23]: 0.975
normalized growth [24]: 0.997
normalized growth [25]: 0.996
normalized growth (S. cerevisiae deletion strains, locus YNL128W, strain TEP1, hits give low values): 0.987
normalized growth [26]: 0.998
normalized growth [29]: 0.961
normalized growth [30]: 1
normalized growth [31]: 0.959
normalized growth [32]: 0.81
normalized growth [35]: 0.961
normalized growth [36]: 0.958
normalized growth [38]: 0.918

O=[N+]([O-])c1ccsc1Oc1cccc(C(F)(F)F)c1
normalized growth (S. cerevisiae deletion strains, locus YAR019C, strain CDC15, hits give low values): 0.945
normalized growth (S. cerevisiae deletion strains, locus YBL105C, strain PKC1, hits give low values): 0.986
normalized growth (S. cerevisiae deletion strains, locus YBR135W, strain CKS1, hits give low values): 0.95
normalized growth (S. cerevisiae deletion strains, locus YBR136W, strain MEC1, hits give low values): 0.976
normalized growth (S. cerevisiae deletion strains, locus YBR160W, strain CDC28, hits give low values): 1.01
normalized growth (S. cerevisiae deletion strains, locus YDL017W, strain CDC7, hits give low values): 0.987
normalized growth (S. cerevisiae deletion strains, locus YDL028C, strain MPS1, hits give low values): 0.989
normalized growth [3]: 0.958
normalized growth (S. cerevisiae deletion strains, locus YDL108W, strain KIN28, hits give low values): 0.979
normalized growth (S. cerevisiae deletion strains, locus YDL132W, strain cdc53, hits give low values): 0.946
normalized growth (S. cerevisiae deletion strains, locus YDL214C, strain PRR2, hits give low values): 0.909
normalized growth (S. cerevisiae deletion strains, locus YDR052C, strain DBF4, hits give low values): 0.989
normalized growth (S. cerevisiae deletion strains, locus YDR054C, strain cdc34, hits give low values): 0.929
normalized growth (S. cerevisiae deletion strains, locus YDR226W, strain ADK1, hits give low values): 0.973
normalized growth (S. cerevisiae deletion strains, locus YDR477W, strain SNF1, hits give low values): 0.876
normalized growth (S. cerevisiae deletion strains, locus YER123W, strain YCK3, hits give low values): 0.814
normalized growth (S. cerevisiae deletion strains, locus YER133W, strain GLC7, hits give low values): 0.831
normalized growth (S. cerevisiae deletion strains, locus YFL009W, strain cdc4, hits give low values): 0.925
normalized growth (S. cerevisiae deletion strains, locus YFL029C, strain CAK1, hits give low values): 0.94
normalized growth (S. cerevisiae deletion strains, locus YFR003C, strain YPI1, hits give low values): 0.984
normalized growth (S. cerevisiae deletion strains, locus YFR019W, strain FAB1, hits give low values): 0.927
normalized growth (S. cerevisiae deletion strains, locus YFR028C, strain CDC14, hits give low values): 0.955
normalized growth (S. cerevisiae deletion strains, locus YGR040W, strain KSS1, hits give low values): 0.857
normalized growth [6]: 0.88
normalized growth (S. cerevisiae deletion strains, locus YGR092W, strain DBF2, hits give low values): 0.769
normalized growth [8]: 1.26 [resistant] (active)
normalized growth [9]: 0.962
normalized growth [10]: 0.907
normalized growth (S. cerevisiae deletion strains, locus YHR205W, strain SCH9, hits give low values): 0.872
normalized growth (S. cerevisiae deletion strains, locus YIL147C, strain SLN1, hits give low values): 0.979
normalized growth [12]: 0.861
normalized growth (S. cerevisiae deletion strains, locus YJL128C, strain PBS2, hits give low values): 0.939
normalized growth (S. cerevisiae deletion strains, locus YJL157C, strain FAR1, hits give low values): 0.887
normalized growth (S. cerevisiae deletion strains, locus YJR016C, strain ILV3, hits give low values): 0.952
normalized growth (S. cerevisiae deletion strains, locus YJR066W, strain TOR1 (second series), hits give low values): 0.71
normalized growth [15]: 0.926
normalized growth (S. cerevisiae deletion strains, locus YKL048C, strain ELM1, hits give low values): 0.912
normalized growth (S. cerevisiae deletion strains, locus YKL067W, strain YNK1, hits give low values): 0.905
normalized growth (S. cerevisiae deletion strains, locus YKL101W, strain HSL1, hits give low values): 0.931
normalized growth (S. cerevisiae deletion strains, locus YKL193C, strain SDS22, hits give low values): 0.944
normalized growth [17]: 0.887
normalized growth [21]: 0.821 (active)
normalized growth (S. cerevisiae deletion strains, locus YLR133W, strain CKI1, hits give low values): 0.936
normalized growth (S. cerevisiae deletion strains, locus YLR403W, strain SFP1, hits give low values): 0.852
normalized growth (S. cerevisiae deletion strains, locus YML070W, strain DAK1, hits give low values): 0.895
normalized growth (S. cerevisiae deletion strains, locus YMR001C, strain CDC5, hits give low values): 0.956
normalized growth (S. cerevisiae deletion strains, locus YMR205C, strain PFK2 (second series), hits give low values): 0.911
normalized growth (S. cerevisiae deletion strains, locus YMR277W, strain FCP1, hits give low values): 0.94
normalized growth (S. cerevisiae deletion strains, locus YNL006W, strain LST8, hits give low values): 0.946
normalized growth (S. cerevisiae deletion strains, locus YNL020C, strain ARK1, hits give low values): 0.925
normalized growth (S. cerevisiae deletion strains, locus YNL161W, strain CBK1, hits give low values): 0.972
normalized growth [27]: 0.869
normalized growth [28]: 0.96
normalized growth (S. cerevisiae deletion strains, locus YNL222W, strain SSU72, hits give low values): 0.972
normalized growth (S. cerevisiae deletion strains, locus YNL307C, strain MCK1 (second series), hits give low values): 0.939
normalized growth (S. cerevisiae deletion strains, locus YOL078W, strain AVO1, hits give low values): 0.93
normalized growth (S. cerevisiae deletion strains, locus YOL136C, strain PFK27, hits give low values): 0.89
normalized growth (S. cerevisiae deletion strains, locus YOR061W, strain CKA2, hits give low values): 0.88
normalized growth [33]: 0.883
normalized growth [34]: 0.849
normalized growth (S. cerevisiae deletion strains, locus YOR329C, strain SCD5, hits give low values): 0.984
normalized growth (S. cerevisiae deletion strains, locus YPL031C, strain PHO85, hits give low values): 0.842
normalized growth (S. cerevisiae deletion strains, locus YPL153C, strain RAD53, hits give low values): 0.846
normalized growth (S. cerevisiae deletion strains, locus YPL204W, strain HRR25, hits give low values): 0.845
normalized growth (S. cerevisiae deletion strains, locus YPL209C, strain IPL1, hits give low values): 0.984
normalized growth [37]: 0.991
normalized growth (S. cerevisiae deletion strains, locus YPR025C, strain CCL1, hits give low values): 0.98
normalized growth (S. cerevisiae deletion strains, locus YPR106W, strain ISR1, hits give low values): 0.966
normalized growth (S. cerevisiae deletion strains, locus YPR111W, strain DBF20, hits give low values): 0.96
normalized growth (S. cerevisiae deletion strains, strain NNK1, hits give low values): 0.976
normalized growth (S. cerevisiae deletion strains, strain TSCII, hits give low values): 0.932

From PubChem BioAssay AID1159580 (chemical genetic matrix, 2015)
